The nature of this experiment: viability loss in HEK293 kidney cells – cell-based, cherry-picks, set 5, cytotoxicity control, dose response (AID 1053117).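 Also: more negative means greater loss of ATP signal and more cytotoxicity.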

Potency and affinity values are given separately. Active and inactive are the calls of the source.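 The calls were made as follows: active = compounds lowering cell ATP signal with a fitted half-effect dose at most twice the top valid dose; inconclusive = flat curve with 30 to 70% signal loss, or bad fit; inactive = wrong direction, flat within 30%, or weaker than limit.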

In the case of `C=C1C(=O)O[C@@H]2C[C@@H](C)[C@@H]3C=CC(=O)[C@@]3(C)[C@@H](O)[C@H]12`, the outcome was inactive.

Values taken from PubChem BioAssay AID1053117 (Broad Institute, 2014).
